Source: PubChem BioAssay
Only some compounds are listed: those with a hit (about 3% of all), similar ones and a draw of the others.
Nrf2 ARE act = Nrf2 pathway activation; AREc32 ARE-luciferase reporter (MCF7-derived line), luminescence, 24 h; Potency, µM (highest dose often 46.1 µM), for inactives: top-dose activation, actives largely listed as activators; hit rate 0.31% among 410,000; AID 624171; also: potency is read from the fitted curve at half-maximal effect; % of control where 0% means no effect; nearly all actives have a fitted effect of over 65% in size
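For detection, Steady-Glo was added and plates sat 30 min at RT; before that, AREc32_Fluc cells grown overnight in OPTI-MEM/5% FBS had been treated with 23 nL compound for 24 hr at 37 deg C.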
DRD3 antagonist = antagonists of human D3 dopamine receptor; P35462; D3R cells, DiscoveRx beta-arrestin luminescence, antagonist mode; hits give low values; max response, negative = inhibition, %; hit rate 2.5% among 360,000; AID 652054; in the data active = max response below about -50%; inconclusive = no clear call, values can overlap the other calls; also: % is scaled to controls: 0 for no effect and ±100 for the full control effect
Target sequence (P35462 whole entry, looked up): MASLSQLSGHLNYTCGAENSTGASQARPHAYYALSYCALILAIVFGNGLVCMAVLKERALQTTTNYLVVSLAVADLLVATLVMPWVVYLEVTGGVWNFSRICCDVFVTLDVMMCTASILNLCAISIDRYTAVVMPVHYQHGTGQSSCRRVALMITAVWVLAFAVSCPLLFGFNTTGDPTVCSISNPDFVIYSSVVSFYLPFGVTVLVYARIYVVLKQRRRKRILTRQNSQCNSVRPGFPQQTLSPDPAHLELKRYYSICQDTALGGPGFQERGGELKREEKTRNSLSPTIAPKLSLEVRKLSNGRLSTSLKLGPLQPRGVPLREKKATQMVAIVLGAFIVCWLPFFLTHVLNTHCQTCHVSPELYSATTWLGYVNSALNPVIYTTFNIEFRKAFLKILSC
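Cells plated overnight at 1500 cells/well, then exposed to library compounds with dopamine controls for 90 minutes at 37 degrees C. DiscoveRx reagent added for 30–60 minutes at room temperature; luminescence read, quantitative HTS format.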
D3 ag = D3 dopamine receptor (human) agonism; hit rate 0.58% among 410,000; D3R DiscoveRx beta-arrestin cells, luminescence, 90 min; max activation, %; in the data active = max activation above about 30%; also: 0% is about no effect
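Cells at 1500/well, incubated overnight, then treated with pinned compounds (dopamine as control) for 90 min at 37 degrees C. DiscoveRx reagent added for 30 - 60 minutes at room temperature; luminescence read.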
GRP78 ERSR act = inducers of ER stress response in human glioma cells. U87-MG GRP78 promoter luciferase reporter, 16 h. Potency, µM, without a hit: at the top dose activation, usual class: activators. hit rate 0.02% among 420,000; also: potency is read from the fitted curve at half-maximal effect; series mostly up to about 76 µM; % of control where 0% means no effect; nearly all actives have a fitted effect of over 35% in size
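Stably transfected U87-MG human glioma cells carrying a GRP78-based luminescent sensor were seeded at 1000 cells/well, pin-dosed with compounds and incubated 16 h. Luciferase reagent was then added, and end-point luminescence was read after 10 min at room temperature.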
An asterisk follows results filed as active; u = inconclusive; x = not tested or not shown. Unless noted, calls follow the shape of the dose curve; as a rule, active = well fitted curve in the direction sought with a large enough effect; inconclusive = small, poorly fitted or top-dose-only effect, or another doubt; inactive = no such curve, though single readings can be large; an effect the other way counts as inactive or inconclusive.

SMILES	Nrf2 ARE act	DRD3 antagonist	D3 ag	GRP78 ERSR act
Cc1occc1C(=O)N1CCN(c2ccc(Cl)cc2)CC1	-0.4%	17.9	5.9	-8.1%
COc1cccc(-c2c(-c3cc(OC)cc(OC)c3)n(C)c3ccc(-c4ccc5[nH]ccc5c4)cc23)c1	-3.0%	30.0	32.4*	-5.7%
CSc1nsc(SC)c1C(=O)Nc1ccc(C(C)(C)C)cc1	11.2µM*	15.6	-0.5	3.3%
CSc1ncccc1C(=O)NCCN1Cc2ccccc2OC(c2ccccc2F)C1 (configuration not stated)	x	x	x	-4.8%
COc1ccc2c(c1)-c1nc(-n3ncc(C(=O)N(C)C(C)c4ccon4)c3C3CC3)ncc1CC2 (configuration not stated)	x	x	x	-3.1%
Cc1ccc(NC(=O)C2CCN(C(=O)c3ccco3)CC2)cc1	-0.5%	4.7	3.3	2.2%
Clc1cccc(-c2nnc(CN3CCN(c4ccccn4)CC3)o2)c1	1.8%	x	95.3*	-3.0%
O=C(Nc1ccc(Cl)cc1Cl)[C@@H]1CC=C[C@@H]2CCN(C3CC3)C(=O)[C@@H]21	x	x	x	-2.5%
S=c1[nH]nc(-c2cccs2)n1/N=C/c1cn(-c2ccccc2)nc1-c1cccs1	5.2%	14.2	30.4*	9.4%
COc1ccc2c(c1)-c1nc(-n3ncc(C(=O)NCc4cccc(C)n4)c3C3CC3)ncc1CC2	x	x	x	-4.6%
O=c1c(C=Nc2ccc(Oc3ccccc3)cc2)c[nH]n1-c1cccc(Cl)n1	-0.5%	-56.1*	0.6	3.9%
COc1cccc(CN2C(=O)NC(C)(C3CCN(Cc4cc(F)cc(F)c4)CC3)C2=O)c1OC (configuration not stated)	x	x	x	-4.4%
CC(C)C(NS(C)(=O)=O)c1nnc2n1CCN(Cc1ccc(C#CC(C)(C)O)cc1)CC2 (configuration not stated)	x	x	x	1.7%
C[C@H](CO)N1C[C@H](C)[C@@H](CN(C)S(=O)(=O)c2cn(C)cn2)Oc2ccc(NS(=O)(=O)c3ccccc3)cc2C1=O	0.3%	6.7	35.3*	u
O=C(COC(=O)Cc1ccccc1F)Nc1ccc2[nH]c(=O)[nH]c2c1	-0.9%	-4.6	-8.9	-4.7%
CCN(CCNC(=O)c1cccc(N2CCCC2=O)c1)c1ccccc1	-0.2%	14.6	-1.2	1.3%
CCOc1ccc([C@@H]2CC=C(C(=O)O)[C@H](c3ccc(Cl)cc3)N2S(=O)(=O)c2ccc(C)cc2)cc1	-0.1%	-72.8*	-30.4	-2.0%
CSC1=NSC2=NC(=O)/C(=C/c3coc4ccccc4c3=O)C(=N)N12	25.9%	-15.5	-5.0	-1.5%
COCCCn1c(CCC(=O)O)ccc1-c1cccs1	0.4%	-54.5*	-4.2	0.4%
CC1CCc2c(sc(NC(=O)c3ccc(Cn4cc([N+](=O)[O-])cn4)o3)c2C#N)C1 (configuration not stated)	3.6%	-69.0*	-9.5	-1.3%
Cc1cccc([C@@H]2[C@@H]3C(=O)N(Cc4ccccc4)C(=O)[C@@H]3[C@]3(C)C(=O)N(c4cccc(Cl)c4)C(=O)N23)c1	-1.2%	-59.6*	-4.9	-5.7%
C#C[C@]1(O)CC[C@H]2[C@H]3CCc4cc(O)ccc4[C@@H]3CC[C@@]21C	x	x	x	-7.1%
N#CCc1ccc(NC(=O)c2ccc(CN3CCc4ccccc4C3)cc2)cc1	4.1%	-53.3*	-20.3	1.5%
Cc1ccc2c(CC(=O)N3CCOc4ccc(CN5C[C@@H](C)O[C@@H](C)C5)cc4C3)cc(=O)oc2c1	x	x	x	-4.0%
O=C1OC2(c3cc(I)c(O)c(I)c3Oc3c2cc(I)c(O)c3I)c2c(Cl)c(Cl)c(Cl)c(Cl)c21	x	x	x	-9.5%
SMILES	Nrf2 ARE act	DRD3 antagonist	D3 ag	GRP78 ERSR act
CCOC(=O)CCc1c(C)nc(SCCN2CCCC2)c(C#N)c1C	0.3%	-55.5*	-7.5	-7.8%
CCC1CCc2sc(C(=O)NCC(c3ccc(OC)cc3)N3CCOCC3)cc2C1 (configuration not stated)	2.6%	-90.5*	-5.1	-3.9%
CCOC(=O)c1ccc(Nc2nc(=O)c3cccnc3s2)cc1	-0.2%	-69.7*	3.4	u
CC(C)C(=O)N(c1ccc2oc(=O)sc2c1)S(=O)(=O)c1cccs1	10.2%	0.0	-17.9	0.2%
CN(C)CC(C(=O)c1ccccc1)c1ccccc1 (configuration not stated)	u	-51.3*	-22.2	-13.3%
COc1cccc(NC(=S)N(CCc2ccc(OC)c(OC)c2)Cc2ccccn2)c1	3.0%	-53.2*	-19.0	-3.4%
COc1ccc(/C=C2/SC(=O)N(CCNC(=O)C3COc4ccccc4O3)C2=O)cc1 (configuration not stated)	-0.4%	17.1	8.8	4.9%
Cc1nccn1CC1CCc2c(c3ccccc3n2C)C1=O (configuration not stated)	0.3%	7.9	4.1	-1.1%
CCc1ccc(C(=O)NC(C(=O)NCC2CCCO2)C(C)C)cc1 (configuration not stated)	-0.3%	-87.8*	-20.2	-1.7%
CNC(=S)NNC(=O)COc1cccc(C)c1C	-0.1%	-62.1*	-4.7	1.5%
S=C1NCCN1CC1CCN(CCC23CC4CC(CC(C4)C2)C3)CC1	-0.8%	-16.2	-39.7	-3.3%
CCOC(=O)C1CCN(CCC(=O)Nc2cccc(Cl)c2)CC1	-0.7%	-55.6*	-4.8	-7.1%
OCc1cn(-c2ccccc2)nc1-c1ccc2c(c1)OCCO2	0.3%	27.8	0.5	-5.2%
CC(C)Cn1c(N)c(C(=O)CCl)c(=O)n(C)c1=O	-0.8%	61.0	11.5	-2.1%
CCOC(=O)C1CCCN(C(=O)c2cnn(-c3ncc4c(n3)-c3ccccc3CC4)c2C)C1 (configuration not stated)	x	x	x	0.1%
CCN(CC)c1nc(NN)nc(Nc2ccc(C)c(Cl)c2)n1	-0.6%	-79.4*	-2.6	-0.3%
COc1cc2nc(CN(CCO)C3CS(=O)(=O)CC3O)nc(N3CCCCC3)c2cc1OC (configuration not stated)	x	x	x	-3.0%
COc1cc(Br)cc(/C=C/c2ccc3cccc(O)c3n2)c1OC	u	18.8	11.9	-4.6%
COc1ccc(C(=O)NC2CCN(S(=O)(=O)Cc3ccccc3)CC2)c(OC)c1	0.0%	-12.1	8.5	-3.1%
Cc1cccnc1C(NC(=O)C1CCN(CCOc2ccc(F)cc2)CC1)c1ccc(F)cc1 (configuration not stated)	4.0%	-71.4*	-15.1	-0.9%
CCOC(=O)C1=C(Cc2ccc(OC)cc2)C(=O)c2ccccc2C1=O	10.9%	-71.3*	-35.3	u
CCN(CC)S(=O)(=O)c1cc(NC(=O)CN2CCN(c3ccccn3)CC2)ccc1C	-0.3%	6.1	90.9*	-1.2%
CCCCN(C)CCCNC(=O)c1ccc2c(c1)N(CC)C(=O)c1ccccc1S2=O (configuration not stated)	-0.8%	-83.7*	-38.6	-1.1%
CCc1c(C2(O)CCCCC2)[nH]c2cnccc12	0.5%	-52.5*	-7.3	-5.0%
O=C(NNC(=O)c1ccc([N+](=O)[O-])o1)c1ccccc1	22.4µM*	-9.8	-26.0	u
